The entries come from a sample that favours hits as a whole.
Tg IFNy HTS = T. gondii growth inhibition under IFN-gamma; Toxoplasma gondii growth in IFN-gamma-treated host cells; hits give low values; activity change, negative = inhibition, % (concentration not given with the values); hit rate 3.8% among 69,000; in the data active = activity change below about -70%, passing the limit was not always enough;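 also: host cells are HeLa cells infected with Toxoplasma gondii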
Numbers stand for hits; – = inactive; ! = not confirmed by another sample.

SMILES | Tg IFNy HTS
CCOC(=O)COc1nc(C)c(Br)c(OC)n1 | –
CCCC(=O)Nc1ccc2c(c1)CCC(=O)N2CCC | –
COc1cccc(N(Cc2nc(-c3cccc(Cl)c3)oc2C)S(=O)(=O)c2ccccc2)c1 | –
COc1ccccc1S(=O)(=O)N1CC[C@@H]2[C@H](CO)Nc3ccc(-c4ccc(C#N)cc4)cc3[C@@H]21 | –
CC1=C(C(=O)NCc2ccco2)C2(CCN(S(=O)(=O)c3cccs3)CC2)OC1=O | –
COc1ccc(C(=O)Nc2ccc(NC(=O)C(C)C)cn2)cc1 | –
O=C(c1c(F)cccc1F)N1CCN(S(=O)(=O)c2cc3c4c(c2)CCC(=O)N4CCC3)CC1 | –
C[C@@H]1CN([C@@H](C)CO)C(=O)c2cccc(NC(=O)Nc3ccc(F)cc3)c2O[C@H]1CN(C)S(=O)(=O)c1ccc(Cl)cc1 | –
CC1CCN(c2ncnc3c2cnn3CC(=O)Nc2ccc(OC(F)(F)F)cc2)CC1 | –
CC(=O)Nc1ccc(-c2cn(Cc3ccc(Cl)cc3)nn2)cc1 | –
Cc1ccc(NC(=O)C2CCN(c3nnnn3-c3ccccc3)CC2)c(C)c1 | –
CC(=O)N(c1ccc(NS(=O)(=O)c2cccs2)cn1)S(=O)(=O)c1cccs1 | -102
O=C(Nc1cccc(C(F)(F)F)c1)N1CCSCC1 | –
COc1c(C)c2c(c(O)c1C/C=C(/C)CCC(=O)O)C(=O)OC2 | -77
CN(Cc1ccccc1-n1cccn1)C(=O)CC1COCCN1 (stereo not drawn) | –
Cn1cc(CC(=O)NCc2cnn3ccccc23)c2ccccc21 | –
COc1cc(Br)c(-c2cc3ccccc3oc2=O)cc1OC | -86
CN(C)C(=O)N1CCC2(C1)c1ccccc1S(=O)(=O)N2CC1CC1 (stereo not drawn) | –
c1ccc(CNc2ccc(C3c4ccccc4Oc4ccccc43)cc2)cc1 | -97
CC(C)CN1C(=O)CCc2cc(NS(=O)(=O)c3cccc(Cl)c3)ccc21 | -80
COC(=O)Cc1c(-c2ccccc2)c2cc(C)ccc2[nH]c1=O | –
COc1ccc(CN2CCC3(CC(C(=O)NCC(C)C)=NO3)C2)cc1 (stereo not drawn) | –
CN(C)CC(=O)N1CCN(c2ccc3ccc(C(=O)NCC4CC4)cn23)CC1 | –
CC(=O)c1cc(C(=O)N2CC(=O)N(C3CCCCC3)CC(OCc3ccccc3)C2)[nH]n1 (stereo not drawn) | –
COc1ccc(CNC2=NCCNC23CCN(S(=O)(=O)c2cccs2)CC3)cc1 | –
SMILES | Tg IFNy HTS
O=C(O)C1C2C=CC(C2)C1C(=O)NCCN1CCOCC1 (stereo not drawn) | –
COCC(=O)N1C[C@H]2CCCC(OCc3cccnc3)[C@@H]2C1 (stereo partly drawn) | –
CCn1nc(CNC(=O)Cc2csc(C)n2)c2ccccc21 | –
Fc1cccc(CN2CCN(Cc3cn[nH]c3C3CCCCC3)CC2)c1 | –
O=S1(=O)c2ccccc2OCC2(CCN(Cc3ccc(F)cc3)CC2)CN1CC1CC1 | –
CCOc1nc2cccc(C(=O)O)c2n1Cc1ccc(-c2ccccc2-c2nn[nH]n2)cc1 | –
O=c1c2ccccc2oc2cc(O)ccc12 | –
N#Cc1c(=N)nc2oc3ccc(Cl)cc3c3c(C#N)c(N)[nH]c1c23 | -75
CC(=O)C(C)(C)OC(=O)NCCc1ccc(Cl)cc1 | -76
CN(c1cncc(C(=O)N2CCN(c3cccc(Cl)c3)CC2)c1)S(=O)(=O)c1ccccc1 | –
C[C@@H]1CN([C@H](C)CO)C(=O)c2cc(NC(=O)Nc3ccc(C(F)(F)F)cc3)ccc2O[C@@H](C)CCCCO[C@H]1CN(C)S(=O)(=O)c1ccc(Cl)cc1 | –
CCN(CC)c1ncnc2c1cnn2CC(=O)NCc1ccc(F)cc1 | -94
C[C@]12CC[C@@H]3c4ccc(OS(=O)(=O)O)cc4CC[C@H]3[C@@H]1CCC2=O | –
Cn1c(-c2ccc(Cl)cc2)n[nH]c1=S | -97
CN(C)C(=O)c1cccc(-c2ccc(C3[C@@H]4CN(Cc5ccccc5F)C[C@H]3N4)cc2)c1 (stereo partly drawn) | –
Cc1ccc(-c2nc(CN3C(=O)C(O)(c4ccccc4)c4ccccc43)c(C)o2)cc1 (stereo not drawn) | –
Cc1ccccc1NC(=O)c1nnn(Cc2nc(-c3ccc(Cl)cc3)oc2C)c1C | –
O=C(Nc1cccc(Cl)c1)N[C@@H]1CC[C@@H](CCn2cc(Cc3ccccc3)nn2)O[C@@H]1CO | -73.7
CCCCC(=O)Nc1ccc(C)cc1NC(=O)c1ccncc1F | –
COCCO[C@@H]1CCN(C(=O)c2cnccn2)[C@H]1Cc1ccccc1 | –
CN(C)C(=O)COCc1noc2c1CN(Cc1nccn1C)CC2 | –
Cc1ccc2c(c1)c(CNC(C)CCn1cccn1)nn2C (stereo not drawn) | –
COc1ccc(Cl)cc1NC(=O)Cn1ncc2c(N3CCN(c4ccccn4)CC3)ncnc21 | -91.8
Cc1cc(NC(=O)CN2CCC3(CCC2=O)CC(=O)c2ccccc2O3)nn1C (stereo not drawn) | –
N#Cc1cccc(-c2ccc(C3[C@@H]4CN(Cc5ccccc5)C[C@H]3N4)cc2)c1 (stereo partly drawn) | –
COc1ccc(C)cc1NC(=O)Cn1ncc2c(N3CCCCCC3)ncnc21 | -91
O=C1CCc2cc(S(=O)(=O)Nc3ccc(Cl)cc3)cc3c2N1CC3 | –
Cc1cccnc1C(C)NC(=O)c1cccc2c1NCCC2 (stereo not drawn) | –
C[C@H](CO)N1C[C@H](C)[C@@H](CN(C)C(=O)Nc2ccc3c(c2)OCCO3)OCc2cnnn2CCCC1=O | –
CO[C@@H]1CCN(C(=O)Cc2ccsc2)[C@H]1Cc1ccncc1 | –

Compound activity (PubChem)
